# Source: PubChem
# Hits are enriched below; roughly 1.2% of the tested compounds scored in any of these assays.
# CASP6 VEID inh: caspase-6 (human) enzyme inhibition; AID 686996; 0.53% of 350,000 active; P55212; inhibition, % at 12.5 µM; purified caspase-6, Z-VEID-R110 cleavage fluorescence;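 active = mean inhibition across replicates at least about 35%, with every replicate also reaching that limit, limit read from the data; inconclusive = only one of the two criteria met; inactive = neither criterion met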;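 note: 0% = median of neutral control wells and 100% = no fluorescence left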
# MLL AF4-AF9 inh: blocks AF4 peptide binding to human AF9; AlphaScreen, biotin-AF4 peptide binding to FLAG-AF9; inhibition, % at 10 µM; 0.47% of 350,000 active;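 active = every replicate reaching a set inhibition limit, whatever the replicate mean, cut at about 25% in these data; inconclusive = mean inhibition reaches that limit but some replicates miss it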;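 note: 0% = plate neutral control median and 100% = total signal loss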
# RAD52 anneal inh: blocks human RAD52 DNA annealing; P43351; inhibition, % at 18.7 µM; AID 651710; 0.46% of 360,000 active; recombinant RAD52 DNA annealing, FRET fluorescence;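 active = every replicate showing at least 50% inhibition; inconclusive = mean inhibition at least 50% but not in every replicate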
# Target sequence (P43351 whole entry, looked up): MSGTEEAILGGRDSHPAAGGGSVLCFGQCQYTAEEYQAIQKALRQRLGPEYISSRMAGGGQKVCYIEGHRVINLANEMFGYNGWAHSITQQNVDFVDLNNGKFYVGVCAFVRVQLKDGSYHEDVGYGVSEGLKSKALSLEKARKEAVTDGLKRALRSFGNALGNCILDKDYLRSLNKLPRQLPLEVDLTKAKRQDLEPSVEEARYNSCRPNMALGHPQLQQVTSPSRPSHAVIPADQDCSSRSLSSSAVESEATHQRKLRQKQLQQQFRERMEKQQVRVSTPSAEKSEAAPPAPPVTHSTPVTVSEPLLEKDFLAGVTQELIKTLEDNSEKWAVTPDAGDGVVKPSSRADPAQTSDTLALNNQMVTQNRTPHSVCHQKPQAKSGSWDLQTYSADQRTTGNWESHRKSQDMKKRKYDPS
# N-glyco inh: blocks N-linked glycosylation in D54 reporter cells. D54 ERlucT glycosylation luciferase reporter, 24 h; percent of 100 nM tunicamycin response. reporter increase, % at 12.5 µM. 0.23% of 360,000 active. AID 588692;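 active = mean luciferase reporter signal, scaled so untreated is 0 and the glycosylation-blocking control 100, at or above a set limit in every replicate; inconclusive = mean reaches the limit but not every replicate does; inactive = mean below the limit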;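 note: luciferase carries N-glycosylation sites so blocking glycosylation raises the light; 0% = median of neutral control wells and 100% = median of 100 nM tunicamycin wells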
# RAD54 inh: RAD54 (human) branch migration inhibition | RAD54 Holliday junction branch migration, FAM/BHQ fluorescence | inhibition, % at 10.4 µM | 0.14% of 360,000 active | AID 602329;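 active = mean normalized replicate activity at least 40 and at least half of replicates scoring 40 or more; inconclusive = only one of the two criteria met; inactive = mean below 40 and under half of replicates reaching 40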;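 note: 0% = median of neutral control wells and 100% = median of positive control wells; inhibitors cause a drop in the FAM fluorescence signal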
# Starred values were filed as active, the others as inactive; i = inactive; ? = inconclusive; nt = no result shown.
SMILES,CASP6 VEID inh,MLL AF4-AF9 inh,RAD52 anneal inh,N-glyco inh,RAD54 inh
COc1ccc(NC(=O)N(C)C[C@@H]2Oc3ccc(NC(=O)c4ccncc4)cc3C(=O)N([C@@H](C)CO)C[C@H]2C)cc1,1,-3,-1,nt,-15
CCOC(=O)N1CCN(C(=O)Cn2nc(C)n3nc(-c4ccc(OC)cc4)cc3c2=O)CC1,38*,-3,-2,1,1
COc1cccc(N2[C@@H](CC(C)=O)c3ccc(/C=C/C(C)=O)cc3S2(=O)=O)c1,-3,1,-62,38*,-2
CC=Cc1ccc2n(c1=O)C[C@H]1[C@H](CO)[C@@H](C(=O)NCCC)N(C(=O)CC)[C@@H]21 (mixture of isomers),-2,-2,1,nt,5
COc1cc2c(C#N)c(N3CCc4ccccc4C3)nc(N)c2c(N)n1,nt,nt,nt,26*,2
C[C@@H]1CN([C@@H](C)CO)C(=O)Cc2cc(NS(=O)(=O)c3ccc(F)cc3)ccc2O[C@H]1CN(C)C(=O)Nc1cccc2ccccc12,1,-1,0,nt,nt
NC(=O)CC(NC(=O)Cc1ccc(Cl)cc1)c1ccc(NC2CCCCC2)c([N+](=O)[O-])c1 (centres undefined),-2,-24,-132,45*,-3
Cc1ccc([C@@H]2CC=C(C(=O)O)[C@H](c3ccc(C(C)(C)C)cc3)N2S(=O)(=O)c2ccc(C)cc2)cc1,46*,-2,-23,-3,9
Cc1ccc(S(=O)(=O)N(C)C[C@H]2OCCCC[C@@H](C)Oc3ccc(NC(=O)CCCN(C)C)cc3C(=O)N([C@@H](C)CO)C[C@H]2C)cc1,-3,5,51*,nt,23
Cc1c(C(=O)N/N=C/c2cccnc2)sc(N)c1C#N,3,4,-13,40*,-2
CC[n+]1ccccc1/C=C/c1ccc(N(C)C)cc1,-10,4,-225,-5,-54
Cc1nc2c(-c3ccc(F)cc3)cnn2c2c1CCC2,56*,-8,-6,-3,nt
CCCN(C)C[C@H]1OCCCC[C@@H](C)Oc2ccc(NS(=O)(=O)c3cn(C)cn3)cc2C(=O)N([C@H](C)CO)C[C@@H]1C,-1,-4,-4,nt,10
Cc1cc(/C=C\c2ccccc2)nc2ccccc12,-3,26*,-3,1,nt
C[n+]1cccc2c(Br)ccc([O-])c21,53*,-11,35,2,1
CN(C)CC#Cc1ccc([C@@H]2[C@@H](CO)N3CCCCN(CC4CC4)C[C@@H]23)cc1,2,26*,71*,nt,-3
N#Cc1c(NC(=O)c2ccccc2Cl)n(Cc2ccccc2)c2nc3ccccc3nc12,100*,2,-48,3,nt
CCOc1ccc(NC(=O)CSc2ncc(-c3ccc(F)cc3)n2Cc2ccco2)cc1,-1,39*,-15,-1,nt
O=C(C[C@H]1CC[C@@H]2[C@H](COC[C@@H](O)CN2Cc2nccs2)O1)NCc1ccccc1,-2,-1,0,nt,9
CO[C@@H]1CN(C)C(=O)c2cc(NC(=O)Nc3ccccc3)ccc2OC[C@H](C)N(C(=O)Nc2c(C)noc2C)C[C@@H]1C,-1,1,10,nt,-8
COc1cc(-c2noc(C)c2-c2ccc3[nH]ccc3c2)cc(OC)c1OC,nt,nt,nt,48*,2
Cc1nc(S(=O)(=O)N[C@@H]2CCCN(Cc3cccc(OCCO)c3)C2)cn1C,1,14,13,nt,nt
CCN1CCN(C2=C(NS(=O)(=O)c3ccc(Br)cc3)C(=O)c3ccccc3C2=O)CC1,68*,14,-3,0,-1
CC(=O)N1[C@@H]2c3ccc(-c4ccccc4)c(=O)n3C[C@H]1[C@H](CO)[C@H]2C(=O)Nc1ccccc1,-3,-1,9,nt,-9
O=C1CCC(=O)c2ccc3c4c(ccc1c24)CC3,92*,-16,-79,2,3
SMILES,CASP6 VEID inh,MLL AF4-AF9 inh,RAD52 anneal inh,N-glyco inh,RAD54 inh
CCC(CC)COC(=O)C1=C(C)NC(=O)NC1c1cc(OC)ccc1OC (centres undefined),68*,-3,-14,0,0
O=C(CCN1CCCCC1)N[C@@H]1CC[C@H](CCn2cc(-c3ccc(F)cc3)nn2)O[C@@H]1CO,4,1,-3,nt,-7
CN(C1=C(N2CCOCC2)C(=O)c2ccccc2C1=O)c1ccccc1,nt,nt,nt,5,2
C[C@H](CO)N1C[C@H](C)[C@@H](CN(C)C(=O)Nc2ccc3c(c2)OCO3)OCCCC[C@H](C)Oc2ccc(NC(=O)Nc3ccccc3)cc2C1=O,-3,1,2,nt,-8
COCC(=O)Nc1ccc2c(c1)OC[C@@H](C)N(Cc1cccc(F)c1)C[C@H](C)[C@H](OC)CN(C)C2=O,-3,8,4,nt,-2
COc1ccc(C#Cc2ccc([C@H]3[C@@H](CO)N4CCCCN(C(=O)Nc5ccccc5)C[C@@H]34)cc2)cc1,2,-4,-4,nt,2
O=C(Nc1cccc(-n2cnnn2)c1)c1cc(Cl)ccc1Cl,4,-1,-17,34*,-2
C[C@@H]1CN([C@H](C)CO)C(=O)c2cccc(NS(=O)(=O)c3ccccc3)c2O[C@@H]1CN(C)C(=O)Nc1ccc(C(F)(F)F)cc1,-1,1,18,nt,1
O=C(CNCc1cccs1)Nc1ccc(S(=O)(=O)N2CCCCC2)cc1,-3,0,-10,-3,nt
O=C1/C(=C/c2ccco2)SC(=S)N1C1CCS(=O)(=O)C1 (centres undefined),22,9,-21,2,nt
CCC(=O)N(C)C[C@H]1Oc2ncc(C#CCc3ccccc3)cc2C(=O)N([C@@H](C)CO)C[C@H]1C,2,-1,-15,nt,nt
Cc1cc(OC(=O)c2cc(Cl)ccc2Cl)c([N+](=O)[O-])c(=O)[nH]1,3,-4,0,2,-8
COc1cc(NC(=O)c2ccc(-c3c(C)noc3C)c3ccoc23)cc(OC)c1OC,-1,-1,1,33*,8
C#CCOCCOCCOCCNc1nc(N2CCN(C(=O)[C@H](CC(N)=O)n3cc([C@@H](N)CC(N)=O)nn3)CC2)nc(N2CCN(C(=O)[C@H](CC(N)=O)n3cc([C@@H](N)CC(N)=O)nn3)CC2)n1,-163,nt,-6,2,-35
C#CC[N+](C)(C)CCCCCCCCCC,8,-6,8,40*,-15
C=CCn1c(SCC(=O)N(C)C2CCCCC2)nnc1C1CC1,-2,-2,-5,0,11
CN(C)c1ccc2cc(S(=O)(=O)O)cc(O)c2c1,78*,0,-26,1,-31
Cc1ccccc1S(=O)(=O)N1C[C@@H](O)COC[C@@H]2O[C@@H](CC(=O)N3CCN(C)CC3)CC[C@H]21,2,-1,1,nt,-3
C=CC#CC[N+]1(CC#Cc2ccccc2)CCOCC1,-29,97*,74*,3,nt
